Bioassay records deposited in PubChem by Broad Institute.
Tgondii IFNg = T. gondii growth inhibition under IFN-gamma; Toxoplasma gondii growth in IFN-gamma-treated host cells; stronger effect = lower value; activity change, negative = inhibition, % (no concentration beside the values); hit rate 3.8% among 69,000; in the data active means activity change below about -70%, passing the limit was not always enough;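 further: host cells are HeLa cells infected with Toxoplasma gondii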
The depositor's hits bear a star; i = inactive; ! = not active in a repeat. The entries come from a sample that favours hits as a whole.

SMILES	Tgondii IFNg
CCn1c(-c2cc(NC(=O)c3cncc(Br)c3)n[nH]2)cc2ccccc21	-103*
CC(C)n1nc(CN(C)C)c2c1CNC2	14
Cc1cccc(N2CCN(C(=O)c3ccc(-c4csc(C5CC5)n4)cc3)CC2)c1C	13
Cc1ccc(-n2c(SCc3nc(-c4ccccc4Cl)oc3C)nc3c(=O)[nH]cnc32)cc1	-35
CN1C(=O)c2cc(NC(=O)NCc3ccccc3)ccc2OC[C@H]2O[C@H](CC(=O)NCC3CCCCC3)CC[C@@H]21	-20
Cc1nn(CC(C)C(=O)Nc2ccc3c(c2)nc(CN2CCCCC2)n3C)c(C)c1C (stereo not given)	11
COc1ccc(C(=O)NCCc2sc(-c3ccc(OC)cc3)nc2C)cc1	i
COc1ccc2c(OCc3nnc4ccc(-c5ccccc5)nn34)ccnc2c1	-5
Cc1ccc(-c2cc(C(=O)NCc3ccccc3)c3ccccc3n2)cc1	22
Cc1nc(C)c(CC(=O)Nc2ncc(Cc3ccc(F)cc3)s2)s1	-80*
Cc1cncc(C(=O)N2CCC(N3CCOCC3)CC2C(=O)O)c1 (stereo not given)	-15
COc1ccc(-c2nc(N3CCc4ccccc4C3)c3ccccc3n2)cc1	63
COCC1CN(Cc2c(C)noc2C)Cc2ccnn2C1 (stereo not given)	-2
CCS(=O)(=O)N1CCC2(CCOCC2COc2ccccn2)CC1 (stereo not given)	4
CC(=O)OCC(=O)[C@H]1CCC2C3CCC4=CC(=O)CC[C@]4(C)C3CC[C@@]21C (stereo not given in full)	-30
Nc1ncnc2c1c(-c1cccc(OCc3ccccc3)c1)cn2C1CC(CN2CCCC2)C1 (stereo not given)	-74*
O=C(/C=C/c1ccccc1)c1ccccc1	28
Cc1c(C)c2c(c(C)c1O)CCC(C)(C(=O)N1CCc3c(nc[nH]c3=O)C1)O2 (stereo not given)	-17
CSc1ncc(C(=O)Nc2cccc(C(=O)N3CCCCC3)c2)cn1	13
Nc1ccc(Sc2ccccn2)c(Cl)c1	61
Cc1ccc(C)c(-n2cc(CNCC3CCCO3)c(-c3ccccc3)n2)c1 (stereo not given)	9
CN1CCCN(CC2(O)CCNC2)CC1 (stereo not given)	-94*
CCO[C@H]1COC[C@@H]1NC(=O)Cc1c(C)[nH]c2ccccc12	5
CS(=O)(=O)c1ccc(C2CC(=O)Nc3c2cnn3CC2CCCCC2)cc1 (stereo not given)	-43
CC1CCN(C(=O)c2csc(C(=O)NC3CC3)n2)CC1	-17
SMILES	Tgondii IFNg
CCn1nnc2c1C(COC)CN(C(=O)c1cnoc1C)C2 (stereo not given)	38
O[C@@H]1CCN(Cc2nccs2)[C@@H]1Cc1cccnc1	174
COCc1ncc(CN2CCCC(Cc3ccc(C(=O)O)cc3)C2)cn1 (stereo not given)	4
Cc1[nH]cnc1-c1nccn1CCN1CCCOC1=O	2
COc1ccccc1-c1cc2c(=O)n(Cc3nc(-c4cccc(OC)c4OC)oc3C)ccn2n1	-19
CCc1cc(C(C)Nc2nc(-c3cccnc3)nc3c2CNC3)on1 (stereo not given)	-88*
Cc1cccc(C(=O)N2CCC3(CC2)Nc2cc(F)ccc2-n2cccc23)c1	79
O=C(Nc1cc(C(F)(F)F)cc(C(F)(F)F)c1)Nc1sccc1Cl	-95*
Cc1oc(-c2ccc3ccccc3c2)nc1CN1CCN(S(N)(=O)=O)CC1	36
CCOc1ccccc1-c1nc(Cn2nnc(C(=O)Nc3ccc(C)cc3C)c2C)c(C)o1	198
COCCN1C(=O)N(Cc2ccccc2)C2(CCN(Cc3cnn(-c4ccccc4)c3)CC2)C1=O	11
CN1C(=O)c2cc(NC(=O)NCc3ccccc3)ccc2OC[C@H]2O[C@H](CC(=O)NCC3CCCCC3)CC[C@H]21	-47
CCCCCc1nc(N)c(C#N)c(-c2ccco2)c1CCCC	-91*
CCOCC1CN(Cc2ccccn2)Cc2cn(C)nc21 (stereo not given)	-5
Cc1ccc(NC(=O)Cn2c(=O)ccc3cc(S(=O)(=O)N4CCC(C)CC4)ccc32)cc1Cl	-93*
CC(C)(C)c1cc(CN2CCc3[nH]cnc3C2Cc2ccccc2)[nH]n1 (stereo not given)	2
COc1ncc(C(=O)Nc2ccc(N3CCCC3)c(F)c2)cn1	45
CCCNC(=O)c1nc(Nc2ccc(CC)cc2)c2ccccc2n1	-83*
O=C(Nc1ccc(Cl)cc1)N1CCOC1c1cccs1 (stereo not given)	18
COc1ccc(Cl)cc1NC(=O)Cn1ncc2c(N3CCN(c4ccccc4)CC3)ncnc21	-82*
COc1ccc(CC(=O)N2CCc3ncnc(NC4CC4)c3CC2)cc1	-69
COCC(=O)N1CCCN(C(=O)[C@]23CC[C@](C)([C@@H](O)C2)C3(C)C)CC1	0
CCn1nnnc1SCC(=O)N1c2ccccc2Sc2ccccc21	-11
CC(=O)Nc1ncc(S(=O)(=O)Nc2cccc(-c3nncn3C)c2)s1	4
Cc1cnc(-n2cnnc2)c(/C=C/c2ccccc2)c1	0
SMILES	Tgondii IFNg
O=C(CN1CCOCC1)Nc1c(F)c(F)nc(N2CCOCC2)c1F	16
Cc1nnc(NC(=O)C2CCN(c3ncccn3)CC2)s1	2
COCC(=O)N1CCc2c([nH]c3ccccc23)C1c1ccccc1 (stereo not given)	i
O=C(c1ccc(Br)o1)N1CCC2(CC1)Nc1cc(F)ccc1-n1cccc12	-27
CC1(C)NC(=O)N(CCCC(=O)O)C1=O	34
Cc1ccc2nc(-c3ccc(NC(=O)CSc4nc5ccccc5o4)cc3)sc2c1	29
COc1ccc(-c2nc3c(s2)CN(C(=O)Nc2ccc(C)cc2)CC3)cc1OC	-42
COc1ccc(-c2ccc(F)cc2OC)nn1	8
C[C@H]1[C@H](C)CC[C@]2(C(=O)O)CC[C@]3(C)C(=CC[C@@H]4[C@@]5(C)C[C@@H](O)[C@H](O)[C@@](C)(CO)[C@@H]5CC[C@]43C)[C@H]12	-74*!
C[C@]12CCC3c4ccc(OC(=O)c5ccccc5)cc4CCC3C1CCC2=O (stereo not given in full)	18
Cc1cc(C)cc(NC(=O)c2nc(Nc3ccccc3)c3ccccc3n2)c1	5
Cc1cccc(C(=O)Nc2ccc(-c3nc(Cn4nc(C)c(C)c4C)c(C)o3)cc2)c1	-91*
Cc1cc(F)ccc1NC(=O)CCNC(=O)c1c(O)cccc1O	-1
CC(C)N1CCC2(CC1)CC(COCC1CC1)N(c1ncccn1)C2 (stereo not given)	-46
CC(C)N(C)Cc1cnc2n1CCN(Cc1ccc3c(c1)OCO3)C2	-4
N#Cc1cccc(NC2COC3(CCN(C(=O)NC4CC4)C3)C2)n1 (stereo not given)	-36
COC(=O)Nc1nc2ccc(C(=O)c3cccs3)cc2[nH]1	-87*
C=CCOC1C2CCC1N(C(=O)Cc1ccc(F)cc1)C2 (stereo not given)	-15
COCCN1C(=O)CCc2cc(NS(=O)(=O)c3ccc(OC)c(OC)c3)ccc21	111
CCN1c2cc(F)ccc2C(=O)NC12CCN(C(=O)c1ccc3c(c1)OCO3)CC2	-40
